For 40 molecules, growth inhibition results are on record in PubChem BioAssay (NCI).

Structures are written as SMILES. The panel holds about 79,000 compounds, 15% with a hit somewhere; the sample as a whole holds those more often. Values without a mark were called inactive. The source made the active and inactive calls. Rule as the data show it: active = growth inhibition above about 70%; inactive = the rest.

The first assay is described as follows: NCI Yeast Anticancer Drug Screen. Data for the sgs1 mgt1 strain (AID 161).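 Also: 0% = growth of cultures given vehicle only.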 As to conditions: S. cerevisiae sgs1 mgt1 strain, at 50.0 µM, hits give high values. Put shortly:
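Test agents were incubated with a DNA-repair-mutant yeast strain. Growth was then read and compared against vehicle-treated controls.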
As to `CC(C)C(CN)(C(C)C)C(C)C`, the growth inhibition is -8.65%.
Same read-out and setting: as for `O=C(NCCCN1CCN(CCCNC(=O)Nc2ccc(Br)cc2)CC1)Nc1ccc(Br)cc1`, the figure is 38.4%; as for `Cc1ccccc1C1=CCCCCC1`, -2.8%; as for `O[C@]12c3ccccc3C1CCCCC2N1CCOCC1` (stereo partly drawn), -61%.
As for `Cc1ccnc(SCC(=O)O)n1`, the growth inhibition is 5.45%.
On the same count and under the same terms, as for `COc1cc(C2=N/C(=C\C=C\c3ccccc3)C(=O)O2)cc(OC)c1OC`, the figure is 21.9%; as for `CC(C)(C)CC(C)(O)COC(=S)S` (stereo not drawn), 1.65%; as for `Cc1ccc(S(=O)(=O)Nc2ccc(C(=O)NC(CCC(=O)O)C(=O)O)cc2)cc1` (stereo not drawn), -8.05%.
The same measure, in the same setting: then `Nc1n[n+](-c2ccc(Cl)cc2)no1`, with 87.4% (active); and `O=C(C[n+]1ccccc1-c1ccccn1)c1ccc(-c2ccccc2)cc1`, with 22.4%; and `C[N+]([O-])=C(c1ccccc1)c1ccccc1`, with -9.4%.
The same measure, in the same setting: as for `CCOc1ccc(C(=O)OC)cc1`, the figure is 31%; as for `O=C(O)c1c(Br)c(Br)c(Br)c(Br)c1C(=O)Nc1ccccc1F`, 7.55%; as for `O=C(OCCCl)C1CC2C=CC1C2` (stereo not drawn), 3.85%.
`CCc1cccc(CC)c1NC(=O)c1ccc(C)cc1`: the growth inhibition was 9.4%.
The same measure, in the same setting: as for `Nc1nn(CC(O)CO)c(=O)s1` (stereo not drawn), the figure is 2.4%; as for `Nc1nc2ccccc2[nH]1`, -17.7%.
For the molecule `COc1ccc(N=Nc2c(C)c(C#N)c(=S)n(C3OC(COC(C)=O)C(OC(C)=O)C(OC(C)=O)C3OC(C)=O)c2-c2ccccc2)cc1` (stereo not drawn), the growth inhibition was -20.6%.
The same measure, in the same setting: as for `[N-]=[N+]=NCC1OCOC1C1OCOC1CN=[N+]=[N-]` (stereo not drawn), the figure is -4.05%.
Still for that read-out and setting: then `COC1OC(COC(c2ccccc2)(c2ccccc2)c2ccccc2)C(OS(=O)(=O)c2ccc(C)cc2)C(OC(=O)c2ccccc2)C1OC(=O)c1ccccc1` (stereo not drawn), with -1.15%; and `Cc1ccc(C)c2c1C(=O)c1ccccc1C2(O)C#Cc1ccccc1` (stereo not drawn), with 29.4%; and `CN(c1ccccc1)c1nc(Cl)c(Cl)c(Cl)n1`, with 6.55%.
The same measure, in the same setting: as for `O=C(NC1CCCCC1)OC/C=C\c1ccccc1`, the figure is -7.8%.

The next assay is described as follows: NCI Yeast Anticancer Drug Screen. Data for the cln2 rad14 strain (AID 165).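 Also: 0% = growth equal to vehicle treated cultures.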 As to conditions: S. cerevisiae cln2 rad14 strain, at 50.0 µM, hits give high values. Put shortly:
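Growth of compound-exposed yeast (cln2 rad14 genotype) measured and expressed as inhibition relative to vehicle.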
In the case of `CC(=O)OCCOCCCl`, the growth inhibition was -13.3%.
Same read-out and setting: then `Cc1ccc(Sc2ccc3ccccc3c2)nc1`, with -12.2%; and `CC(C)=C1C2CCC1[C@H](COS(C)(=O)=O)[C@@H]2COS(C)(=O)=O`, with 16.9%.
On the same count and under the same terms, then `N[C@@H]1CCCC[C@H]1O`, with -24.9%.
Same read-out and setting: as for `CCC1=CCN2CCC34c5cc(C6(C(=O)OC)CC7CC(CC)CN(CCc8c6[nH]c6ccccc86)C7)c(OC)cc5N(C)C3C(O)(C(=O)OC)C(OC(C)=O)C1C24` (stereo not drawn), the figure is 3.95%.
On to `COC(=O)C1(CC(=O)c2ccc(F)cc2)NC(=S)NC(=O)C1C#N` (stereo not drawn), for which the growth inhibition is -13.1%.
On the same count and under the same terms, then `Cn1c(=O)c2c(nc(Br)n2CC(=O)c2ccc([N+](=O)[O-])cc2)n(C)c1=O`, with 18.9%; and `CC(=O)NC(C)c1ccc2ccccc2c1` (stereo not drawn), with 7.55%.
With `O=C(NNC(=O)c1cccc(F)c1)c1cccc(F)c1`, the growth inhibition was 18.9%.
On the same count and under the same terms, then `CCOC(=O)C1=C(O)c2c(OC)ccc(OC)c2C(=O)C1=O`, with 3.65%; and `NC(CSCC(=O)O)C(=O)O` (stereo not drawn), with -20.6%.
On the same count and under the same terms, as for `Clc1c(Cl)c(Cl)c(CSCc2c(Cl)c(Cl)c(Cl)c(Cl)c2Cl)c(Cl)c1Cl`, the figure is -31.9%; as for `CCCCCCCNc1ccc(C(=O)OCC)cc1`, 8.15%.
On the same count and under the same terms, as for `Oc1c(Cl)cc(N=Cc2ccc(N(CCCCl)CCCCl)cc2)cc1Cl`, the figure is 92% (active); as for `COc1ccc2c3ccc4c(c3n(C)c2c1)C(=O)c1ccccc1C4=O`, -14.7%.
With `Cc1ccsc1/C=N/Nc1ncccn1`, the growth inhibition was 3.7%.
On the same count and under the same terms, as for `O=C1Nc2ccccc2C1=O`, the figure is -22.5%.
Still for that read-out and setting: as for `CC(C)C(CN)(C(C)C)C(C)C`, the figure is 8.55%.
Still for that read-out and setting: then `O=C(NCCCN1CCN(CCCNC(=O)Nc2ccc(Br)cc2)CC1)Nc1ccc(Br)cc1`, with 12.2%; and `Cc1ccccc1C1=CCCCCC1`, with 0.75%; and `O[C@]12c3ccccc3C1CCCCC2N1CCOCC1` (stereo partly drawn), with -8.45%.
Consider `Cc1ccnc(SCC(=O)O)n1`, for which the growth inhibition was 12.9%.
On the same count and under the same terms, as for `COc1cc(C2=N/C(=C\C=C\c3ccccc3)C(=O)O2)cc(OC)c1OC`, the figure is 18.9%; as for `CC(C)(C)CC(C)(O)COC(=S)S` (stereo not drawn), -11.2%.
On the same count and under the same terms, then `Cc1ccc(S(=O)(=O)Nc2ccc(C(=O)NC(CCC(=O)O)C(=O)O)cc2)cc1` (stereo not drawn), with -2.45%.
